About 83,000 compounds went through this panel and 20% of them were active in at least one assay; those are over-represented in the sample as a whole.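 Single-concentration screen, 48 h exposure, 96-well plates. Endpoint: percent growth. Below 10 = active.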 Unmarked numbers belong to inactive results. Activity calls are given as the source filed them.
Test system: NCI-H460 lung
Assay: NCI-60 one-dose screen, 48 h (100 = growth as untreated, 0 = no growth, -100 = all killed)
Conditions: 10 µM unless noted

| Structure (SMILES) | growth |
| --- | --- |
| COc1cc(C(=O)n2nc(N3CCN(C)CC3)c3cc(N)ccc32)cc(OC)c1OC | 38.8% |
| O=C1N[C@@H]2NC(=[N+]3CCOCC3)N[C@@H]2N1 | 104% |
| N#Cc1c(N)nnn1Cc1cc(=O)oc2c1ccc1ccccc12 | 101% |
| COc1cc(OC)cc(C2=C3CC[C@@H]4[C@H](CC[C@]5(C)C(=O)CC[C@@H]45)C3=CC3C(O)c4cccnc4N4C(=O)COC234)c1 (stereo not given in full) | 103% |
| C=C(C)[C@@H]1CC[C@]2(C(=O)N3CCN(C)CC3)CC[C@]3(C)[C@H](CC[C@@H]4[C@@]5(C)CC(=C/c6ccncc6)/C(=N/O)C(C)(C)[C@@H]5CC[C@]43C)[C@@H]12 | 69.5% |
| CN1CCN(Cc2ccc3c(NNC(=O)c4ccccc4)nc4cc(F)ccc4n23)CC1 | 3.88% (active) |
| CCOC(=O)c1c2c(n3ccc(C)cc13)C(=O)c1ccccc1C2=O | 58.7% |
| CCCC(=O)NC(c1ccc2c(c1)OCO2)c1ccc2cccnc2c1O (stereo not given) | 9.17% (active) |
| Cc1nc2sc(C(=O)Nc3ccccc3)c(N)c2cc1C(=O)c1ccccc1 | 6.08% (active) |
| COC(=O)c1ccc2c(c1)C(=O)c1c-2n(CCCN)c(=O)c2cc([N+](=O)[O-])ccc12 | -100% (active) |
| CO[C@]12C=C/C(=C(/C(=O)OCc3cccnc3)C(=O)CCCCCCCC[C@@]3(OC)C=C/C(=C(/C(=O)OCc4cccnc4)C(=O)CCCCCCCC1)O3)O2 | 3.19% (active) |
| Brc1c2c(c(Br)c3ccccc13)CCCC2 | 111% |
| Cc1cc2c([nH]1)CSc1cc(S(=O)(=O)c3ccccc3)c(=O)[nH]c1-2 | 4.49% [100 µM] (active) |
| CC1=C(Nc2ccc(N3CCN(C)CC3)cc2)C(=O)c2cncnc2C1=O | 25.2% |
| CCCCCCC1(C)NCCO1 (stereo not given) | 106% |
| C#CCOc1cccc(Nc2ncnc3ccc(NC(=O)CCl)cc23)c1 | -19.9% (active) |
| COc1ccc(C(=O)C2C(c3ccc(OC)cc3)CN(C)C23C(=O)Nc2ccccc23)cc1 (stereo not given) | 97.7% |
| CCN(CC)CCNC(=O)c1cn2ncnc(Oc3ccc(NC(=O)Nc4ccc(Cl)c(C(F)(F)F)c4)c(F)c3)c2c1C | -67% (active) |
| CC(=O)OCc1nc(C#N)c(N(C)C)o1 | 103% |
| CN[C@]12CC3(C=CC(=O)C=C3)O[C@@]1(Cc1ccc(OC)cc1)N(C)C(=O)N2 | 98.7% |

| Structure (SMILES) | growth |
| --- | --- |
| C=C(CNCCc1ccc(O)cc1)[C@@H]1CC[C@]2(CO)CC[C@]3(C)[C@H](CC[C@@H]4[C@@]5(C)CCC(NCCO)C(C)(C)[C@@H]5CC[C@]43C)[C@@H]12 (stereo not given in full) | -87.4% (active) |
| O=C1/C(=C\c2cn(-c3ccccc3)nc2-c2ccc(-c3cccs3)cc2)CCc2ccccc21 | 47.1% |
| Cc1ccc(-c2nn(-c3ccccc3)cc2C=C2C(=O)ON=C2C(C)C)cc1 | 80% |
| CC/C(=C(/c1ccc(Cl)cc1)c1ccc(OCCN2CCCC2)cc1)c1ccc(OC)cc1 | 37.6% |
| Cc1c(-c2nc3ccc(F)cc3c(=O)[nH]2)c2ccccc2n1C | 16.2% |
| COC1=CC(c2ccc[nH]2)=N/C1=C\c1[nH]c(C)c(C(=O)OCc2ccccc2)c1C | -11.8% (active) |
| COc1ccc(C/C(C)=C(/c2ccc(OCCN3CCCCC3)cc2)c2ccc(OC(=O)NCc3ccccc3)cc2)cc1 | -90% (active) |
| CC(C)N1CN2C(=S)NC3C2N(C1)C(=S)N3C (stereo not given) | 105% |
| CCCCN[C@H]1CC[C@@]2(C)[C@@H](CC[C@@]3(C)[C@H]2[C@H](O)C[C@H]2/C(=C(\CCC=C(C)C)C(=O)OC)[C@@H](OC(C)=O)C[C@@]23C)[C@@H]1C | 100% |
| O=[N+]([O-])c1ccc(-c2nc(N3CCOCC3)c3c4c(sc3n2)CCCC4)cc1 | 107% |
| COc1cc(N2C(=O)[C@H](O)C2c2ccc(SC)cc2)cc(OC)c1OC (stereo not given in full) | 5.6% (active) |
| C#Cc1ccc(NC(=O)c2ccc(/C=C/C(=O)c3nccn3C)cc2)cc1 | -56.4% (active) |
| Cc1nnc(NC(=O)c2nc(S(=O)(=O)Cc3ccc(F)cc3)ncc2Cl)s1 | 105% |
| Cc1ccccc1/C=C1\CN(C(=O)OC(C)(C)C)C/C(=C\c2ccccc2C)C1=O | -38.3% (active) |
| C[C@]12C=CC(=O)C=C1CCC1C2[C@@H](O)C[C@@]2(C)C1CC[C@]2(O)C(=O)COC(=O)CCC(=O)O (stereo not given in full) | 103% |
| O=C(Cn1c2c(c3ccccc31)CCCC2)Nc1ccc(-c2nc3ccccc3s2)cc1 | 101% |
| Cc1cc(Cl)ccc1Nc1nc(C(F)(F)F)ccc1C(=O)N/N=C/c1ccc([N+](=O)[O-])cc1 | -34.3% (active) |
| O=C(Nn1c2c(sc1=NCc1ccccc1)C(=O)c1ccccc1C2=O)c1cc2ccc1CCc1ccc(cc1)CC2 | 74.9% |
| CC(C)c1ccc(COCc2cc(CN3CCCC3)c(O)c3ncccc23)cc1 | -40.8% (active) |
| Cn1cccc1C(=O)C1C(c2cccc([N+](=O)[O-])c2)C2C3CCCCC3CN2C12C(=O)Nc1ccc(Cl)cc12 (stereo not given) | 37.3% |

Reference: PubChem BioAssay (NCI)
